PubChem BioAssay (NCATS)
Results filed as inconclusive are left out. Calls of active or inactive are those of the source. Unless noted, calls follow the shape of the dose curve; as a rule, active = well fitted curve in the direction sought with a large enough effect; inconclusive = small, poorly fitted or top-dose-only effect, or another doubt; inactive = no such curve, though single readings can be large; an effect the other way counts as inactive or inconclusive.

What was measured:
[1] = AP1 Signaling Pathway (AID 357; active = well fitted curve in either direction with a large enough effect, not every such curve was filed as active;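 also: ME-180 reporter cells stimulated with EGF at its EC50 level; % is scaled to controls: 0 for no effect and ±100 for the full control effect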); settings: ME-180 AP-1-bla reporter, EGF-induced, beta-lactamase ratio, 5 h; at 38 µM (top of the series)
Outline: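 Titration-series screen for positive or negative modulators of EC50 EGF-induced signaling in ME-180 cells carrying an AP-1-driven beta-lactamase reporter. After 5 hours at 37 degrees Celsius, CCF4 460nm/530nm emission ratio gave %Activity; AC50 values derived.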

[2] = target: Cytochrome P450 1A2 (Homo sapiens) (UniProt P05177); assay: p450-cyp1a2 (AID 410; calls by dose curve;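 also: -100% = full effect of reference inhibitor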); settings: recombinant CYP1A2, luciferin-ME demethylation, luminescence; series mostly up to 57 µM
Chain of Cytochrome P450 1A2 (Homo sapiens) (P05177 whole entry, looked up): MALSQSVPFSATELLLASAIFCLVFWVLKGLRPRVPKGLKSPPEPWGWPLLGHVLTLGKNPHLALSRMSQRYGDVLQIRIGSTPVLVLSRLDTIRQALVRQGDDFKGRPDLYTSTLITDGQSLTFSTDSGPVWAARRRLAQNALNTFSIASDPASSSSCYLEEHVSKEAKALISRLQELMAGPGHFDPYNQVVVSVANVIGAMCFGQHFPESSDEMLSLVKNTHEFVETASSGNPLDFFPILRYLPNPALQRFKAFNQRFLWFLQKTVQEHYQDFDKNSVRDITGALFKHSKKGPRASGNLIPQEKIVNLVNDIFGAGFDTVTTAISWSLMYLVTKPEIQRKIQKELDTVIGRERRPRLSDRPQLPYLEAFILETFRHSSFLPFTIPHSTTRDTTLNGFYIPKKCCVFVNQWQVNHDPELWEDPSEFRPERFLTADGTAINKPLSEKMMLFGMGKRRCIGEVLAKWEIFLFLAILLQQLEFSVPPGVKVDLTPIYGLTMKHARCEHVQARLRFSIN
Outline: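 Human CYP1A2 (20nM) demethylated Luciferin-ME at its Km (100uM) in 100mM KPO4. After 10 min compound preincubation, NADPH regeneration ran the reaction 60 min at room temperature. Luciferin was read by luminescence, normalized to 57 uM furafylline.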

[3] = NFAT Signaling Pathway (AID 444; active = well fitted curve in either direction with a large enough effect, not every such curve was filed as active;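 also: carbachol stimulus at about its EC50 of 1 µM final; % is scaled to controls: 0 for no effect and ±100 for the full control effect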); settings: Jurkat NFAT-bla M1, carbachol, beta-lactamase ratio, 5 h; at 38 µM (top of the series)
Outline: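 Jurkat cells carrying an NFAT-driven β-lactamase reporter and co-transfected muscarinic M1 receptor were treated with compound plus carbachol (1 uM final, an EC50 level) for 5 h at 37 °C. CCF4 loading followed for 1 h at RT; 460/530 nm ratio gave %activity.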

[4] = Stat Signaling Pathway (AID 446; active = well fitted curve in either direction with a large enough effect, not every such curve was filed as active;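 also: ME-180 cervical cancer cells given 40 pM IL-6 alongside compound; SIE-controlled beta-lactamase reporter measured as 460/530 nm FRET emission ratio; % is scaled to controls: 0 for no effect and ±100 for the full control effect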); settings: ME-180 SIE beta-lactamase reporter, IL-6 stimulated, 5 h; at 38 µM (top of the series)
Outline: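 ME-180 SIE-bla cells; overnight plating; cpd + IL-6 40 pM, 5 h, 37 C; LiveBLAzer 2.5 h RT; 460/530 nm emission ratio. Normalized to 300 pM IL-6 and 125 nM JAK inhibitor controls.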

[5] = target: Glucocorticoid receptor (Homo sapiens) (UniProt P04150); assay: GR-GFP Redistribution (AID 450;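 active = compounds whose dose series gives a full or clear partial fitted curve of increased nuclear translocation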; also: potency is read from the fitted curve at half-maximal effect); settings: U2OS GR-GFP nuclear translocation, laser cytometry, 2 h
Chain of Glucocorticoid receptor (Homo sapiens) (P04150 whole entry, looked up): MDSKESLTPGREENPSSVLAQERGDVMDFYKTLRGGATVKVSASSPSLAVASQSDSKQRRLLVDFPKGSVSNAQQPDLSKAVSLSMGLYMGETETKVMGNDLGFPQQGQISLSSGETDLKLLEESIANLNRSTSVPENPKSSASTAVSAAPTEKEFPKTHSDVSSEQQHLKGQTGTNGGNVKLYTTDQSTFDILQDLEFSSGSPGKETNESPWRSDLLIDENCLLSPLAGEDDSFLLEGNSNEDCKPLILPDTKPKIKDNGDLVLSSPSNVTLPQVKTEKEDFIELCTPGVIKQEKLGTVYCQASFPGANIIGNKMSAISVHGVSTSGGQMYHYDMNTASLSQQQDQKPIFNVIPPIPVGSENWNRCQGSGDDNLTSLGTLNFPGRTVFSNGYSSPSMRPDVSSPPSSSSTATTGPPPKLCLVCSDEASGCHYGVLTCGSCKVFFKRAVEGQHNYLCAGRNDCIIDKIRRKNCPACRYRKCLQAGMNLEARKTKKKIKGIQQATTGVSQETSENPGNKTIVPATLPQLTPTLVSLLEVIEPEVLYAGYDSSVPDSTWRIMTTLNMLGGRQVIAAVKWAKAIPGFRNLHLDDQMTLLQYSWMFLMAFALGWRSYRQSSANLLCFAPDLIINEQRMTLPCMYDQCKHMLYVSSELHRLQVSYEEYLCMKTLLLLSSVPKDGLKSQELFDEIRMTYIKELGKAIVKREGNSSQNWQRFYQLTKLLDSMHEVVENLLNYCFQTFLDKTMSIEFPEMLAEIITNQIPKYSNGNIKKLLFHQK

[6] = target: 3',5'-cyclic-AMP phosphodiesterase 4B (Homo sapiens) (UniProt Q07343); assay: qHTS Assay for Inhibitors of PDE-IV (AID 607; active = well fitted activation curve with a large enough effect in the main read-out, with a control signal flat, not every such curve was filed as active; also: % of control where 0% means no effect); settings: HEK293 ACTOne CNG channel cells, membrane potential fluorescence; series mostly up to 22.9 µM
Chain of 3',5'-cyclic-AMP phosphodiesterase 4B (Homo sapiens) (Q07343 whole entry, looked up): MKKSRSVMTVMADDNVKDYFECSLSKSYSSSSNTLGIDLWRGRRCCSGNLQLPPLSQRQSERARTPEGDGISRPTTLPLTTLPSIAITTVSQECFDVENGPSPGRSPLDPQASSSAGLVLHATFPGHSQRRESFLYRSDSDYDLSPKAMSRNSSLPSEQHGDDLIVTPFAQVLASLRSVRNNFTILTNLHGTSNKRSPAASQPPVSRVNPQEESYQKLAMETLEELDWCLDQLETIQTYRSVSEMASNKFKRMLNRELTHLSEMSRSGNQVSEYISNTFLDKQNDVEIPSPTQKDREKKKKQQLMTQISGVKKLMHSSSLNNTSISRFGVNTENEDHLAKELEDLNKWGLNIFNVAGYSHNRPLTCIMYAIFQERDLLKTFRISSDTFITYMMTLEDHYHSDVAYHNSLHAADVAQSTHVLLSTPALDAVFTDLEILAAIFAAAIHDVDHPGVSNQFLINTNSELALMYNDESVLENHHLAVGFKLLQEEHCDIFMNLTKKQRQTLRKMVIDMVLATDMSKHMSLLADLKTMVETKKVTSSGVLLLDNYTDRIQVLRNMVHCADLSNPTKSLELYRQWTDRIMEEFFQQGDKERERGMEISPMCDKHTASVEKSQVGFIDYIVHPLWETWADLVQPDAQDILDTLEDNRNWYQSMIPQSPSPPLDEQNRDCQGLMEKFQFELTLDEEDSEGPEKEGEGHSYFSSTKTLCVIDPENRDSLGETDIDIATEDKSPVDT
Outline: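 ACTOne HEK293 cells carry a modified cAMP-gated CNG channel and express endogenous PDE4; plated 1000 cells/well, compounds up to 22.9 uM final. Membrane-potential dye fluorescence (ex 535/em 590) was read; parental cells received 10 uM forskolin + 100 uM RO 20-1724.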

[7] = target: Guanine nucleotide-binding protein G(i) subunit alpha-1 (Homo sapiens) (UniProt P63096); assay: qHTS Assay for Inhibitors of RGS12 GoLoco Motif Activity (Green Fluorophore) (AID 879); settings: Galphai1/FITC-RGS12 GoLoco peptide, fluorescence polarization; series mostly up to 57.1 µM;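 also: 0% = labeled peptide with Gαi1 and full inhibition = labeled peptide alone without protein; negative values mean loss of peptide binding seen as reduced polarization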
Chain of Guanine nucleotide-binding protein G(i) subunit alpha-1 (Homo sapiens) (P63096 whole entry, looked up): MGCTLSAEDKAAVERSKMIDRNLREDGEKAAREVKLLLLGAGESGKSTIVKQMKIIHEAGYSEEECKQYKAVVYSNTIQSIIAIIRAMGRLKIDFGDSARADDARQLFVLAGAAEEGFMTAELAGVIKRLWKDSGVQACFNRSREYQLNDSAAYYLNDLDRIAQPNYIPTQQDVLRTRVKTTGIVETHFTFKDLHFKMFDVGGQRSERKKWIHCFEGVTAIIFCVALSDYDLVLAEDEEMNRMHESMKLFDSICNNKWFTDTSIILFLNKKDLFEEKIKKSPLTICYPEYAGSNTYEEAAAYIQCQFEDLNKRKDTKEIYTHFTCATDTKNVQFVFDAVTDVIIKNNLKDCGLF
Outline: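 Fluorescence polarization assay: 50 nM Gαi1 with 10 nM FITC-labeled RGS12 GoLoco peptide in 10 mM Tris pH 7.5, 150 mM NaCl, 0.1 mM GDP, 0.05% NP40, 10 min at room temperature with compound.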

[8] = target: Cytochrome P450 2C9 (Homo sapiens) (UniProt P11712); assay: qHTS Assay for Inhibitors and Substrates of Cytochrome P450 2C9 (AID 883); settings: recombinant CYP2C9, luciferin-H luminescence, 60 min; series mostly up to 57.1 µM; also: % is scaled to controls: 0 for no effect and ±100 for the full control effect; nearly all actives have a fitted effect of over 60% in size
Chain of Cytochrome P450 2C9 (Homo sapiens) (P11712 whole entry, looked up): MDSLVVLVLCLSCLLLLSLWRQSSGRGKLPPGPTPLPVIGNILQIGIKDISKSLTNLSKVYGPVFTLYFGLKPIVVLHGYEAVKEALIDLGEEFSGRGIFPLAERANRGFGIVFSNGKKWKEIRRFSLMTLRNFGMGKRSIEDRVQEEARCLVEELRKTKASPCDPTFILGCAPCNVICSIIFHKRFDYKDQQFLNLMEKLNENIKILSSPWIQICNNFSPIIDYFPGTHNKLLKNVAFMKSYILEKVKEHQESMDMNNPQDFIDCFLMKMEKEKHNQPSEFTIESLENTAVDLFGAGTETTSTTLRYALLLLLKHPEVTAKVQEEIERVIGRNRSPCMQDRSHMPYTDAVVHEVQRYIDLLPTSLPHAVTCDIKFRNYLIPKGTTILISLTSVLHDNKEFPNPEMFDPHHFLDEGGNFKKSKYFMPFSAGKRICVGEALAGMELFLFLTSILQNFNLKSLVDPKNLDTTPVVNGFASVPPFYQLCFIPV
Outline: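 Human CYP2C9 (10nM) hydroxylated Luciferin-H (100uM, at its KM) to luciferin in 25mM KPO4. Compound was preincubated 10 min at 37C, then NADPH regeneration started a 60 min reaction at 37C. Luminescence was read after detection reagent, normalized to 57uM sulphaphenazole.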

[9] = target: Cytochrome P450 3A4 (Homo sapiens) (UniProt P08684); assay: qHTS Assay for Activators of Cytochrome P450 3A4 (AID 885); settings: recombinant CYP3A4, Luciferin-PPXE luminescence, 60 min; series mostly up to 57.1 µM; also: nearly all actives have a fitted effect of over 65% in size
Outline: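 20nM CYP3A4 + 25uM Luciferin-PPXE (=KM), 200mM KPO4; cpd 10 min RT; NADPH regen, 60 min RT; stop w/ detection buffer, 20 min; luminescence. Normalized to 57 uM ketoconazole.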

[10] = Confirmation and Secondary Assay for Modulators of Hemoglobin Beta Chain Splicing at IVS2 654 locus (AID 910); settings: HeLa EGFP-654 splicing reporter, GFP fluorescence, 48 h; series mostly up to 46.1 µM;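 also: per-well total GFP intensity by laser scanning cytometry after 2-day treatment; % of control where 0% means no effect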
Outline: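 HeLa cells stably carrying EGFP interrupted by mutant beta-globin IVS2-654 intron (CMV-driven) were treated with compound for 2 days at 37C; corrected splicing was scored as total peak GFP intensity per well (488 nm excitation, 500-520 nm emission).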

[11] = Confirmation and Secondary Assay for Modulators of Hemoglobin Beta Chain Splicing at IVS2 705 locus (AID 930); settings: HeLa EGFP-705 splicing reporter, GFP fluorescence, 48 h; series mostly up to 46.1 µM;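 also: HeLa cells stably expressing the EGFP-705 splicing reporter; GFP fluorescence per well restored by corrected splicing of the IVS2-705 intron in EGFP; % of control where 0% means no effect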
Outline: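 Splice-correction reporter: EGFP cDNA split by beta-globin intron 2 bearing the 705 mutation, stably in HeLa. Compound incubation 2 days, 37C; fluorescent objects 5-250 µm summed per well.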

[12] = target: Pyruvate kinase (Leishmania mexicana) (UniProt Q27686); assay: qHTS Validation Assay for Inhibitors of Leishmania Mexicana Pyruvate Kinase (AID 945);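 also: 0% = DMSO only neutral control wells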; settings: purified L. mexicana pyruvate kinase, enzyme activity, E451W mutant enzyme; series mostly up to 57.5 µM
Chain of Pyruvate kinase (Leishmania mexicana) (Q27686 2-499 E452W): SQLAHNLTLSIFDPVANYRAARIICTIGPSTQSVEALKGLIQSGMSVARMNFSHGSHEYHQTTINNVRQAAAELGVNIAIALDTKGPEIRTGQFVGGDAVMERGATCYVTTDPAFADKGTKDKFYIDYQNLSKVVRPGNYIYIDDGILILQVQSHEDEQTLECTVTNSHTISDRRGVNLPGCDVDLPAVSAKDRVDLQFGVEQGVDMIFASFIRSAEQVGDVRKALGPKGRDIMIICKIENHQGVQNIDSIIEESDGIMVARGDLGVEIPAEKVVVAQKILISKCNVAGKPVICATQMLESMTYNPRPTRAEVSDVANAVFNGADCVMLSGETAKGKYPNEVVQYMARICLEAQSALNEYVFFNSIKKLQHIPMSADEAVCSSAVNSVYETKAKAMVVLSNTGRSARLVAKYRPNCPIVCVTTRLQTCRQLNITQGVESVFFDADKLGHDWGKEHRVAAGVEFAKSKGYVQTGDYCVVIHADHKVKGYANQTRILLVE
Outline: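 The enzyme is a highly purified E451W mutant of LmPYK used at 0.2 nM. It converts 0.5 mM PEP and 0.1 mM ADP over 1 h at room temperature; product ATP is quantified by luciferase luminescence relative to DMSO controls.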

[13] = target: Pyruvate kinase PKM (Homo sapiens) (UniProt P14618); assay: qHTS Assay for Activators of Human Muscle Pyruvate Kinase (AID 954; active = well fitted curve in the direction sought with a large enough effect, not every such curve was filed as active;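 also: 0% = uninhibited enzyme and -100% = no enzyme or full thiadiazolimine inhibition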); settings: purified human muscle pyruvate kinase, luciferase-coupled luminescence, 1 h; series mostly up to 57.5 µM
Chain of Pyruvate kinase PKM (Homo sapiens) (P14618 whole entry, looked up): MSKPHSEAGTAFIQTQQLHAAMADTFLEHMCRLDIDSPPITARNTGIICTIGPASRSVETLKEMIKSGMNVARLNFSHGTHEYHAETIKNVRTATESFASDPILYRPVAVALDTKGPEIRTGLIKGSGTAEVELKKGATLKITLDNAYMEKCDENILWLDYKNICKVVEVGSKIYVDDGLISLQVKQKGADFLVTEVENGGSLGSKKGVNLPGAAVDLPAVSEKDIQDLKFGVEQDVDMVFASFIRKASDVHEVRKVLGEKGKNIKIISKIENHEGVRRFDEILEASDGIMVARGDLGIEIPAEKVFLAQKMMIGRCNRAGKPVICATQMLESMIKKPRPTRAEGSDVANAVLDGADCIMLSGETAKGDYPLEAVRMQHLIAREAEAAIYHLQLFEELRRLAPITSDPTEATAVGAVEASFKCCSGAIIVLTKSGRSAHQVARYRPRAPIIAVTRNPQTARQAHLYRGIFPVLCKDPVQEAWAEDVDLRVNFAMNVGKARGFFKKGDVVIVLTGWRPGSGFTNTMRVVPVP
Outline: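 Luminescence from a luciferase ATP-detection/stop reagent reported PKM2 activity. Reactions contained 0.1 nM purified human enzyme, 0.5 mM PEP, 0.1 mM ADP and 7 mM MgCl2 at pH 7.2, run 1 h at RT.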

[14] = target: Alpha-galactosidase A (Homo sapiens) (UniProt P06280); assay: Counterscreen for Glucocerebrosidase Inhibitors: qHTS Assay for Human alpha-Galactosidase at pH 4.5 (AID 992); settings: purified enzyme, fluorogenic substrate; series mostly up to 76.9 µM; also: 0% is about no effect
Chain of Alpha-galactosidase A (Homo sapiens) (P06280 whole entry, looked up): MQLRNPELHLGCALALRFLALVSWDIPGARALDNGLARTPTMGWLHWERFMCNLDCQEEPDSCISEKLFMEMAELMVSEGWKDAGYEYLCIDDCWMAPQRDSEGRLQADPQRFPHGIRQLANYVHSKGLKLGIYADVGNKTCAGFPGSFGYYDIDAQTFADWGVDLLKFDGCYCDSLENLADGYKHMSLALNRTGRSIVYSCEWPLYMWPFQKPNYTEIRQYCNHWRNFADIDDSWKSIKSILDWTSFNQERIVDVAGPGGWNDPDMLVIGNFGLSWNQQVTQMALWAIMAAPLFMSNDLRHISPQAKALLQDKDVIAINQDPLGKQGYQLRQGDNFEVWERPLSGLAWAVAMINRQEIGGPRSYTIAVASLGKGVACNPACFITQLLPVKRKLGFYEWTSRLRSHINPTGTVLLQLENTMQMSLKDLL
Outline: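 Enzyme at 2 nM final was combined with compound (0.7 nM to 77 uM) and 80 uM 4-methylumbelliferyl alpha-D-galactopyranoside in 50 mM citric acid, 0.005% Tween-20, pH 4.5. After 20 min at room temperature, fluorescence was read (Ex 365/Em 440 nm); AC50 came from Hill fits.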

[15] = target: alpha-glucosidase (Oryza sativa, rice) (UniProt Q653V4); assay: Counterscreen for Glucocerebrosidase Inhibitors: qHTS Assay for Rice alpha-Glucosidase at pH 5.0 (AID 997); settings: rice alpha-glucosidase enzyme activity; series mostly up to 76.9 µM;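 also: 0% = full activity with enzyme and -100% = basal without enzyme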
Outline: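 Rice alpha-glucosidase (4 nM final) with 400 uM 4-methylumbelliferyl-alpha-D-glucopyranoside in citrate buffer pH 5.0, 20 min at room temperature, stopped at pH 10; fluorescence 365/440 nm, compounds 0.7 nM–77 uM, AC50 from Hill fits.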

[16] = qHTS Assay for Lipid Storage Modulators (AID 1519; calls by dose curve); settings: Drosophila S3 cells, BODIPY lipid droplet/cell ratio, laser cytometry, cells loaded with oleic acid
Outline: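 Cells seeded at 5,000 per well were treated with compounds over a concentration series and loaded with oleic acid (400 uM, as added). Lipid droplet fluorescence (488 nm excitation, 500-530 nm channel) was read by laser-scanning cytometry and normalized to 20 uM Triacsin C.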

[17] = target: DNA dC->dU-editing enzyme APOBEC-3G (Homo sapiens) (UniProt Q9HC16); assay: qHTS for inhibitors of Vif-A3G interactions: Validation (AID 588379); settings: Vif-A3G protein interaction assay; series mostly up to 46.1 µM; also: 0% is about no effect
Outline: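 HeLa cells stably expressing Vif and A3G-eYFP, 700 cells/well, incubated overnight at 37 deg C, then exposed to compound overnight at 37 deg C. Inhibition of Vif-mediated degradation read as increased yellow fluorescence (Ex 488/Em 500-530) by laser-scanning cytometry.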

[18] = test system: Zika virus NS2B-NS3 protease; assay: Primary screen GU AMC qHTS for Zika virus inhibitors (AID 1347154); settings: Zika NS2B-NS3 unlinked protease, AMC fluorogenic substrate; series mostly up to 54.1 µM;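 also: 0% = no-inhibitor control and -100% = no-enzyme control; nearly all actives have a fitted effect of over 70% in size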
Outline: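 Unlinked Zika NS2B hydrophilic domain/NS3 protease domain noncovalent complex (25 nM final) in 10 mM Tris-HCl pH 8.0, 0.01% Tween 20, with AMC peptide substrate. Fluorescence (ex 340, em 450 nm) change over 15 min, room temperature; percent inhibition fitted to 4-parameter Hill equation.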

[19] = Counterscreen qHTS for small molecule stabilizers of the endoplasmic reticulum resident proteome: GLuc-NoTag assay (AID 1508627); settings: Gaussia luciferase NoTag secretion counterscreen, luminescence, thapsigargin 100 nM for final 4 h; series mostly up to 76.4 µM;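 also: SH-SY5Y cells given compound then 100 nM thapsigargin to empty ER calcium; 0% = thapsigargin alone and -100% = DMSO vehicle control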
Outline: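 SH-SY5Y cells stably expressing constitutively secreted GLuc (no SERCaMP tag) were pre-incubated 5 h, treated with compound for 19 h, then 100 nM thapsigargin for 4 h at 37C; medium GLuc read by coelenterazine luminescence.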

[20] = Confirmatory qHTS for small molecule stabilizers of the endoplasmic reticulum resident proteome: Secreted ER Calcium Modulated Protein (SERCaMP) assay (AID 1508628); settings: SERCaMP secreted luciferase ER calcium/proteostasis reporter; series mostly up to 76.3 µM;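 also: SH-SY5Y cells given compound 16 h then thapsigargin 100 nM for 4 h; % is scaled to controls: 0 for no effect and ±100 for the full control effect; nearly all actives have a fitted effect of over 40% in size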
Outline: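 We seeded SH-SY5Y-GLuc-SERCaMP cells, added compounds (three concentrations in the primary run, eleven up to 76.6 uM in confirmation), incubated 16 h, depleted ER calcium with thapsigargin, and read luciferase 4 h later.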

[21] = Primary qHTS for small molecule stabilizers of the endoplasmic reticulum resident proteome: Secreted ER Calcium Modulated Protein (SERCaMP) assay (AID 1508630); settings: SH-SY5Y GLuc-SERCaMP (Gaussia luciferase released on ER calcium loss) secretion, thapsigargin, luminescence; series mostly up to 38.4 µM; also: % is scaled to controls: 0 for no effect and ±100 for the full control effect
Outline: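 GLuc-SERCaMP-expressing SH-SY5Y cells, pretreated 16 h with compound, are challenged with thapsigargin to empty ER calcium stores; after 4 h, coelenterazine is added directly to the medium and luminescence is imaged.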

[22] = target: Cytochrome P450 2D6 (Homo sapiens) (UniProt P10635); assay: Cytochrome P450 family 2 subfamily D member 6 (CYP2D6) small molecule antagonists: luciferase biochemical (cell-free) qHTS assay (AID 1645840; active = well fitted curve in the direction sought with a large enough effect in the repeat runs; an effect the other way counts as inactive or inconclusive; also: % is scaled to controls: 0 for no effect and ±100 for the full control effect; nearly all actives have a fitted effect of over 55% in size); settings: P450-Glo CYP2D6 enzyme, luciferin luminescence, 1 h; series mostly up to 57.4 µM
Chain of Cytochrome P450 2D6 (Homo sapiens) (P10635 whole entry, looked up): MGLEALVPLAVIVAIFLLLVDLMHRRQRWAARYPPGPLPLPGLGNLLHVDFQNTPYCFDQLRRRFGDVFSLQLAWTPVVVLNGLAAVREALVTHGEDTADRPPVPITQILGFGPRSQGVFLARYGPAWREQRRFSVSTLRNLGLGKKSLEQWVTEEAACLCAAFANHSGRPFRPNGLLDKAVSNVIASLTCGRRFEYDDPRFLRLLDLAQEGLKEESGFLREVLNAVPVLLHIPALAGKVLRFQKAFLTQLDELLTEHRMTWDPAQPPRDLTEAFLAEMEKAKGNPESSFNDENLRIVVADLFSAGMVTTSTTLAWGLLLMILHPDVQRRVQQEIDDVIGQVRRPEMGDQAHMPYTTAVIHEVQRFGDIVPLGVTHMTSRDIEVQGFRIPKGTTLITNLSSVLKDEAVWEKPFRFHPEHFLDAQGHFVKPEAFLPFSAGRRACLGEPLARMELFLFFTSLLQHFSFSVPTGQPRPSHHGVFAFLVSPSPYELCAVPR
Outline: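 P450-Glo luminescent screen: recombinant CYP2D6 enzyme–proluciferin substrate mix preincubated with compound 10 min at room temperature, then NADPH regeneration added for 1 h at room temperature. Detection reagent added for 20 min; luciferin light read as relative luminescence units.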

[23] = target: Cytochrome P450 2C9 (Homo sapiens) (UniProt P11712); assay: Cytochrome P450 family 2 subfamily C member 9 (CYP2C9) small molecule antagonists: luciferase biochemical (cell-free) qHTS assay (AID 1645842; active = well fitted curve in the direction sought with a large enough effect in the repeat runs; an effect the other way counts as inactive or inconclusive; also: % is scaled to controls: 0 for no effect and ±100 for the full control effect; nearly all actives have a fitted effect of over 55% in size); settings: P450-Glo CYP2C9 enzyme assay, luciferin luminescence; series mostly up to 57.4 µM
Outline: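 Luminescence, after 20 min with luciferin detection reagent, reflected CYP2C9 turnover during a 1 h NADPH-driven reaction at 37C. Enzyme-substrate mix contained 0.4% bovine serum albumin and was preincubated with compound 10 min at room temperature.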

[24] = Primary qHTS for inhibitors of nuclear receptor binding SET domain protein 2 (NSD2) in an isogenic RCH-ACV NSD2 p.E1099K mutant (9B) (AID 1645876); settings: RCH-ACV NSD2 E1099K (9B) viability, CellTiter-Glo, 72 h; series mostly up to 44.9 µM; also: potency is read from the fitted curve at half-maximal effect; nearly all actives have a fitted effect of over 70% in size
[25] = Primary qHTS for inhibitors of nuclear receptor binding SET domain protein 2 (NSD2) in an RCH-ACV wild type WT cells (2C) (AID 1645877); settings: RCH-ACV (leukaemia line) NSD2 WT (2C) viability, CellTiter-Glo, 72 h; series mostly up to 44.9 µM; also: potency is read from the fitted curve at half-maximal effect; nearly all actives have a fitted effect of over 70% in size
[26] = qHTS assay to identify inhibitors of the type 1 interferon - major histocompatibility complex class I in skeletal muscle: Counter screen cell viability and HiBit confirmation (AID 1347412); settings: iHSKM muscle cells + IFN-b, HiBiT or CellTiter-Glo, 24 h; also: nearly all actives have a fitted effect of over 60% in size; also: potency is read from the fitted curve at half-maximal effect
Outline: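 Luminescence read-out: Nano-Glo HiBiT lytic signal from C-terminally HiBiT-tagged HLA-B in CRISPR-edited human myoblasts, plus CellTiter Glo ATP as viability counter screen. IFN-beta 4.0 ng/ml; 24 hrs treatment at 37 C, 5% CO2.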

Oc1cc2c(cc1O)[C@H](c1ccccc1)CNCC2
4.46%: max response ([16]; measured here: cell count channel max response)
inactive: activity change, negative = inhibition [1] -11.5% | Potency [2] | activity change, negative = inhibition [3] -1.81% | activity, negative = inhibition [4] 0.446% | Potency [5] > 46 µM | Potency [6] | outcome [7] | Potency [8] | Potency [9] | outcome [10] | outcome [11] | Potency [12] | outcome [13] | outcome [14] | outcome [15] | activity change, negative = inhibition ([16]; at 57.5 µM (top of the series)) -0.123% | Potency [17] | Potency [18] | Potency [19] | Potency [20]
3.98%: max response ([16]; measured here: lipid channel max response)

C=C1C(=O)O[C@@H]2[C@H]3O[C@]3(C)CC/C=C(\C)CC[C@@H]12
inactive: Potency [18] | Potency [21] | Potency [22] | Potency [23] | activity change, negative = inhibition ([26]; Viability, at 45.9 µM (top of the series)) 0.032%
active: Potency [24] 3.72 µM | Potency [25] 2.09 µM | Potency ([26]; HiBiT) 7.01 µM
